SIAE primary – blocks human sialic acid acetylesterase; SIAE FP-Rh probe binding, fluorescence polarization; Q9HAT2; AID 1053197; inhibition, % at 9.66 µM; actives 0.69% (n = 370,000);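 active = inhibition above a cutoff: mean of compounds within the control limits plus 3 SD of those, cut at about 17% in these data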;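 note: 0% = plate median of compound wells and 100% = probe without SIAE protein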
PME-1 primary – PME-1 (human) inhibition. Q9Y570. recombinant PME-1, FP-Rh probe fluorescence polarization. inhibition, % at 5.9 µM. actives 0.53% (n = 320,000). AID 2130;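 active = inhibition above the campaign mean of all compounds plus 3 SD, cut at about 26% in these data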;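 note: competitive labeling of PME-1 active site by serine hydrolase directed probe; 0% = PME-1 with DMSO and 100% = wells lacking PME-1 enzyme; inhibitors block probe labeling so polarization falls and inhibition rises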
PRMT1 FP inh – blocks human protein arginine methyltransferase 1; inhibition, % at 2.79 µM; actives 1.3% (n = 370,000); Q99873; recombinant PRMT1, activity-based probe fluorescence polarization;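 active = inhibition above about 21% made by adding two undisclosed values, limit read from the data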
Target sequence (Q99873 whole entry, looked up): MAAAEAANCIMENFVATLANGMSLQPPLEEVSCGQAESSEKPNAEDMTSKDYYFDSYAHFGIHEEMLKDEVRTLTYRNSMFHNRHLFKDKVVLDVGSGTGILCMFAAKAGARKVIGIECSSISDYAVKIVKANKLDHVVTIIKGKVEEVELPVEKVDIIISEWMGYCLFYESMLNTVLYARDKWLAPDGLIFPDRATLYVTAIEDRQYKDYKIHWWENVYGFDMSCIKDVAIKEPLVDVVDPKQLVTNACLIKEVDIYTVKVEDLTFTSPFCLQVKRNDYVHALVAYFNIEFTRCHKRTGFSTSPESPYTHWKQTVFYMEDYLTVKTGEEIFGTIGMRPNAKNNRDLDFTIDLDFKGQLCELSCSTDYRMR
Fam108B inh – Fam108B inhibition, counter-screen for RBBP9 inhibitors | actives 0.33% (n = 300,000) | AID 1947 | inhibition, % at 9.51 µM | recombinant Fam108B, FP-Rh probe fluorescence polarization;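 active = inhibition above the screen mean inhibition plus 3 SD, computed separately per campaign, cut at about 18% in these data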;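 note: inhibitors lower polarization as less probe binds the enzyme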
TCR CD3 inh – blocks the human TCR-CD3 interaction. TAMRA-labeled TCR probe fluorescence, biochemical. inhibition, % at 9.4 µM. actives 0.37% (n = 360,000). AID 651800; in the data active = inhibition above about 19%;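 note: recombinant mutant TCR 2C K166C tagged with TAMRA read by polarization; 0% = receptor in buffer alone and 100% = receptor with positive control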
PAD4 FP inh – PAD4 (human) enzyme inhibition; Q9UM07; recombinant PAD4, RCA probe fluorescence polarization; inhibition, % at 6.36 µM; actives 0.41% (n = 330,000);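 active = percent inhibition above a cutoff equal to the mean of all tested compounds plus 3 SD, cut at about 15% in these data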;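 note: 0% = PAD4 with RCA probe and DMSO and 100% = probe without PAD4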
* hit, by the source's call; . = no result shown. A selection: hits, their analogues and other compounds. The true share with any hit is near 2.6%.

SMILES	SIAE primary	PME-1 primary	PRMT1 FP inh	Fam108B inh	TCR CD3 inh	PAD4 FP inh
C[C@H]1[C@@H](NCc2cccs2)CC[C@@]23CCCN2C(=O)CCC[C@@H]13	10	.	0	.	.	.
CCOc1ccccc1NC(=O)C(NCCc1ccc(OC)cc1)c1ccccc1 (stereo not given)	4	.	21*	.	0	.
O=C(O)CCc1ccc(-c2ccccc2)n1CC(=O)O	-3	-5	23*	-2	-7	-6
COc1ccc(NC(=O)c2cc([N+](=O)[O-])ccc2NC(=O)CNCc2ccccn2)c(OC)c1	0	8	25*	0	0	-1
O=C(CSc1nnc(COc2ccc(Cl)cc2)n1Cc1ccco1)Nc1ccc(OCc2ccccc2)cc1	3	.	-1	.	.	.
O=C(Nc1ccc2c(c1)OCO2)N1CCC(c2nc3ccc(Cl)cc3[nH]2)CC1	0	.	-1	.	.	.
CC(=O)Cc1cc(O)c2ccccc2c1OC(=O)c1ccc(Br)cc1	8	28*	1	2	-3	-12
COc1ccc(Oc2c(Br)cnn(Cc3cccc4ccccc34)c2=O)cc1	-9	.	0	.	.	.
COCCN=c1scc(-c2ccc3c(c2)NC(=O)CO3)n1/N=C(\C)c1ccc(O)cc1	11	11	-4	5	3	5
Cc1occc(=O)c1OC(=O)Nc1ccc(Cl)c(Cl)c1	-177	-118	-3	-52	73*	-9
N#CC(C(=O)O)=C1CCCC1	5	5	0	4	2	0
Cc1ccc(CN2CCCCC(NC(=O)c3ccc(-c4ccccc4)cc3)C2=O)cc1 (stereo not given)	-3	.	1	.	.	.
CN(CC(=O)Nc1ccccc1Cl)C(=O)COC(=O)c1ccc(=O)n(Cc2ccccc2)n1	4	2	3	-1	-3	-4
CCOC(=O)C1CCN(C(=O)C(C)(C)NC(=O)Nc2ccc(N(C)C)cc2)CC1	2	.	6	.	.	.
CCN(CC)c1ccc(N=Cc2ccc([N+](=O)[O-])o2)cc1	7	10	41*	11	5	8
O=C(OCC(=O)c1ccc[nH]1)c1ccc([N+](=O)[O-])cc1	8	3	1	.	2	-5
Cc1cc2nc(-c3ccco3)c(Cc3cccc(Cl)c3)n2c(C)c1Br	2	.	20	.	9	.
COc1ccc(NC(=S)NNc2ccc(C(=O)O)cc2)cc1	0	-9	21*	-1	0	-4
O=C(O)CCCNc1cc(N2CCC3(CC2)OCCO3)c2noc3c2c1C(=O)c1ccccc1-3	.	-2	.	35*	.	18*
CC(C)S(=O)(=O)c1csc(NC(=O)Nc2cccc([N+](=O)[O-])c2)c1Cl	-24	28*	6	-14	4	-2
NS(=O)(=O)c1ccc(Nc2nc(-c3cccc([N+](=O)[O-])c3)cs2)cc1	-8	1	6	5	-8	-1
CCC1(C)Cc2c(sc3nc(NN)n(C)c(=O)c23)CO1 (stereo not given)	1	37*	-1	2	2	0
CN(C)c1ccc(NS(=O)(=O)c2ccc(Cl)cc2)cc1	7	2	23*	9	-8	1
CC1(C)Cc2ccccc2/C(=C/C(=O)N2CCCCCC2)N1	-16	0	22*	-1	6	-8
COc1cccc(C(=O)NN2C(=O)C3C4C=CC(O4)C3C2=O)c1 (stereo not given)	15	-8	23*	-2	10	-2
SMILES	SIAE primary	PME-1 primary	PRMT1 FP inh	Fam108B inh	TCR CD3 inh	PAD4 FP inh
O=C(O)CCCNC(=O)c1cncc(O)c1	-6	1	3	0	4	-3
Cc1cc2nc3c(=O)n(CCc4ccccc4)c(=O)[nH]c3nc2cc1N	10	54*	109*	9	3	1
COc1cc(/C=N/NC(=O)c2ccc3c(c2)OCCO3)c(Br)c(Br)c1O	-5	45*	4	8	0	1
O=C(COc1ccc(S(=O)(=O)N2CCCCC2)cc1Cl)N1CCCC1	1	5	3	1	-6	-4
O=C(Nc1ccccc1)Nc1ccc(Cl)c([N+](=O)[O-])c1	54*	-15	-1	1	1	-3
CC(C)[C@@H]1C(=O)N[C@H](Cc2cn(S(=O)(=O)c3ccccc3)c3ccccc23)C(=O)N1C	-6	.	0	.	.	.
Cc1ccc(CNC(=O)O[C@H]2CC[C@@]34CCCN3C(=O)CCC[C@H]4C2)o1	1	.	-3	.	.	.
C/C(=N\NC(=O)c1cccc(N/N=C(\C)c2cc(O)ccc2O)c1)c1cc(O)ccc1O	11	4	6	30*	30*	-11
O=C1CSC(=S)N1/N=C/c1ccc(Cl)c([N+](=O)[O-])c1	.	1	.	7	.	0
COc1cc(/C=C2/S/C(=N/S(=O)(=O)c3ccccc3)NC2=O)c([N+](=O)[O-])cc1OC	-12	-1	33*	1	-1	-15
O=C(NCc1ccco1)C1CCCN(c2ncccn2)C1 (stereo not given)	0	.	3	.	.	.
COc1cc(OC)c(NC(=S)Nc2cccc(C(C)=O)c2)cc1Cl	-5	11	2	16	-7	0
N#CC1=C(N)SC(N)=C(C#N)C1c1ccnc2ccccc12	-3	-8	43*	4	-3	-5
O=C(OCC#CCSc1nnc(-c2cccc3ccccc23)o1)c1ccc(OC(F)(F)F)cc1	-1	.	0	.	.	.
CC(=O)OCC1=C(C(=O)O)N2C(=O)C(NC(=O)C(C)Cn3nc(C)c(Cl)c3C)C2SC1 (stereo not given)	6	-1	25*	-2	3	-1
O=C(CSC1=NNC(c2ccccn2)S1)Nc1ccc(C(F)(F)F)cc1 (stereo not given)	-3	1	24*	1	1	1
O=C(CSc1nnc(-c2cccs2)o1)c1ccc2c(c1)OCO2	8	.	1	.	.	.
N#CCSc1nc2c(cc1C#N)CCCCCC2	-1	44*	1	-2	-5	1
O=C(Nc1cc2c3c(c1)CC(=O)N3CCC2)C1CCCCC1	-3	0	1	1	-2	0
COC(=O)[C@]12C[C@H](CC(=O)N3CCC(c4ccccc4)CC3)C(=O)N(CCC3=CCCCC3)C1=C[C@H](C(C)C)O[C@@H]2C1CC1	3	.	1	.	.	.
CCN(C(=O)CN1CCCCCC1)c1c(N)n(Cc2ccccc2)c(=O)[nH]c1=O	2	.	0	.	-2	2
Oc1ccc(/C=N/N2CCCCC2)c(O)c1O	6	3	23*	2	7	-11
O=S(=O)(Nc1ccc(N=Nc2ccccc2)cc1)c1ccccc1	8	-1	-2	1	-1	-2
C(#CC1=CCCCC1)CNCC1CC1	-2	.	-1	.	.	.
COC(=O)[C@]12C[C@H](CC(=O)NCCCN3CCCC3=O)C(=O)N(Cc3ccc(Cl)cc3Cl)C1=C[C@H](C1CCCC1)O[C@@H]2C	-9	.	4	.	.	.
C[C@@]12C(=O)N(Cc3ccc(F)cc3)CC(=O)N1[C@H]1c3cc(Cl)ccc3OC[C@@H]1[C@@H]2c1ccccc1	-17	.	-1	.	0	3
Cc1cccc(NC(=O)COC(=O)c2cccc3c2C(=O)c2ccccc2C3=O)c1C	5	41*	2	5	-2	-2

Assay outcomes from PubChem BioAssay.
